PubChem BioAssay (NCI)
This is part of a sample that, as a whole, favours compounds with a hit. Of some 79,000 tested, about 15% had one in any assay. Values without a mark were called inactive. Activity calls are given as the source filed them. Rule as the data show it: active = growth inhibition above about 70%; inactive = the rest.

Assay: NCI Yeast Anticancer Drug Screen. Data for the sgs1 mgt1 strain (AID 161);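 also: 0% = growth of cultures given vehicle only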
Conditions: S. cerevisiae sgs1 mgt1 strain, at 50.0 µM, stronger effect = higher value
Protocol: Growth inhibition of yeast strains with defined genetic alterations is measured as a screen for potential anti-cancer activity. Selected strains with alterations in DNA damage repair or cell cycle control were exposed to compounds and growth inhibition was measured relative to vehicle treated controls. The strain used in this assay is sgs1 mgt1

Going from CCOC(=O)C(C#N)C1CC2CCC1C2 (stereo not given) to CCOC(=O)C1(C(=O)OCC)CC1c1ccccc1 (stereo not given), the growth inhibition rises from -22.2% to 5.5%.

Going from CC1=C(C(=O)Nc2cccc3c2C(=O)NC3=O)CC(C(=O)Nc2cccc3c2C(=O)NC3=O)=C(C)N1 to O=c1c2cc([N+](=O)[O-])ccc2c2ccc([N+](=O)[O-])cc2c(=O)n1-c1ccc2c(c1)Cc1ccccc1-2, the growth inhibition falls from -6.15% to -19.2%.

Going from O=C(CCC(=O)Nc1cccc([N+](=O)[O-])c1)CC(=O)c1ccc(Cl)cc1 to COc1cccc(NC(=O)CSc2nnc(-c3ccc(NC(C)=O)cc3)o2)c1, the growth inhibition falls from -7.9% to -15.3%.

Compared with CC1=NN(c2ccccc2)C(N)C1 (stereo not given), Cc1cccc[n+]1CC(=O)c1ccccc1 is higher in growth inhibition: 23.3% for the first, 34.5% for the second.

First: CCOC(=O)/C(=C\c1ccc[nH]1)C(=O)c1ccccc1
Second: O=C(O)c1ccccc1P(=O)(O)c1ccccc1
The growth inhibition of the first is higher: 5% for the first, -6.7% for the second.

Compared with CC1=CC[N+](C)(C)C(C(N)=O)C1 (stereo not given), NC(Cc1cc(I)c(O)c(I)c1)C(=O)O (stereo not given) is higher in growth inhibition: -17.2% for the first, -12.6% for the second.

First: C/C(CC(=O)Nc1ccc([N+](=O)[O-])cc1)=N/N=C(N)N
Second: O=[N+]([O-])c1ccc(OC2OC(CO)C(O)C(O)C2O)cc1 (stereo not given)
The growth inhibition of the first is lower: -8.6% for the first, -4.7% for the second.

Compared with COCc1ccc(C(=O)Nc2c(N)ncnc2N)cc1, COC(=O)c1cc(-c2ccc(F)cc2)[nH]c(=O)c1C#N is higher in growth inhibition: -0.15% for the first, 15.3% for the second.

First: O=C(O)C1c2ccccc2C(C(=O)O)c2ccccc21 (stereo not given)
Second: C/C(=N\N(c1ccccc1)c1ccccc1)c1c(O)cc(C)oc1=O
The growth inhibition of the first is lower: -4% for the first, 12.9% for the second.

Compared with O=P(CCC(CC(F)(F)C(F)(F)C(F)(F)C(F)(F)C(F)(F)C(F)(F)C(F)(F)F)P(=O)(N1CC1)N1CC1)(N1CC1)N1CC1 (stereo not given), O=C(CN1CCCCC1)c1ccc(CCc2ccc(C(=O)CN3CCCCC3)cc2)cc1 is higher in growth inhibition: -1.6% for the first, 33.9% for the second.

First: CN(C)n1c(O)c(N=O)sc1=S
Second: CCN(CC)Cc1cc(-n2cnc3c(=S)nc[nH]c32)ccc1O
The growth inhibition of the first is higher: -7.65% for the first, -8.8% for the second.

Compared with C#CCOCCCC(=O)O, CSCCC(NCCC#N)C(=O)O (stereo not given) is higher in growth inhibition: 0.6% for the first, 8.45% for the second.

First: N#CCCN(CCC#N)c1ccc(C(=O)NN)cc1
Second: Cc1cc(N(CCC#N)CCC#N)ccc1/C=C1N=C(/C=C\c2ccccc2)N(NC(=O)CC(=O)Nc2ccccc2Cl)C\1=O
The growth inhibition of the first is lower: -3.2% for the first, 1.55% for the second.

Compared with CCCCCCCCCCCC(=O)Nc1cc(Cl)c(OC)cc1OC, COc1cc([N+](=O)[O-])c(OC)cc1N is lower in growth inhibition: 13.9% for the first, -13.1% for the second.

Compared with Oc1ccccc1C=Nc1ccccc1N=Cc1ccccc1O.[Zn], Oc1ccc(CN=Cc2ccccc2)cc1 is lower in growth inhibition: -3.45% for the first, -7.05% for the second.

Compared with COC(=O)C1CCC(=O)N1Cc1csc(-c2ccccc2)n1 (stereo not given), Cc1ncc2c(=O)c3c(oc2n1)c1ccccc1n3Cc1ccccc1 is higher in growth inhibition: -6.8% for the first, 15.2% for the second.

First: O=C1CCSc2nc(-c3ccc4c(c3)OCO4)nn21
Second: CSc1cc2c(cc1[N+](=O)[O-])C(=O)c1ccccc1-2
The growth inhibition of the first is lower: -13.3% for the first, 0.8% for the second.

Going from O=[N+]([O-])c1cc(Cl)ccc1NC(Nc1ccc(Cl)cc1[N+](=O)[O-])C(Cl)(Cl)Cl to O=[N+]([O-])c1ccccc1N=Nc1c(O)[nH]c2c(Cl)cc(Cl)cc12, the growth inhibition falls from 28.4% to -31.9%.

Compared with c1ccc(C(Sc2c[nH]c3ccccc23)(c2ccccc2)c2ccccc2)cc1 (tested in a mixture with another compound), NC(Cc1ccccc1F)C(=O)O (stereo not given) is lower in growth inhibition: 9.8% for the first, 5.4% for the second.

CC(=O)N(c1ccc(F)c(F)c1)c1ccc(F)c(F)c1 showed a growth inhibition of -0.9%.

For CCCCCCCCCCCCN=Cc1cc(Cc2ccc(O)c(C=NCCCCCCCCCCCC)c2)ccc1O, the growth inhibition was 91.3% (active).
